# Values joined by “and” are separate entries in the source; they are usually repeats but may differ in a detail not shown here. Equal entries are not always repeated. Among all 150,000 compounds or so, about 6,500 (4.3%) were called active. Another 12% or so got no clear call; they are omitted. Calls come from the whole dose curve; as a rule, active = well fitted inhibition curve with a large enough effect (not every such curve was filed as active); inconclusive = small, poorly fitted or top-dose-only effect, or another doubt; inactive = no such curve, though single readings can be large or run the other way. What follows is part of a selection rich in actives, with near analogues and random picks from the rest.
# Target: 15-hydroxyprostaglandin dehydrogenase [NAD(+)] (Homo sapiens) (UniProt P15428)
# Test: qHTS Assay for Inhibitors of HPGD (15-Hydroxyprostaglandin Dehydrogenase)
# Conditions: purified HPGD, NADH fluorescence kinetic, PGE2 substrate; activity change, negative = inhibition: stronger effect = lower value
# From the text: Human 15-Hydroxyprostaglandin dehydrogenase (HPGD) catalyzes the inactivation of prostaglandin E2, and plays a major role in cancer biology by antagonizing the oncogenic potential of cyclooxygenase type 2 (COX2). Assays are available, based on absorbance/fluorescence increase of NADH with the substrate 15-OH prostaglandin E2. References 1. Myung SJ, Rerko RM, Yan M, Platzer P, Guda K, Dotson A, Lawrence E, Dannenberg AJ, Lovgren AK, Luo G, Pretlow TP, Newman RA, Willis J, Dawson D, Markowitz SD. 15-Hydroxyprostaglandin dehydrogenase is an in vivo suppressor of colon tumorigenesis. […] 2. Yan M, Rerko RM, Platzer P, Dawson D, Willis J, Tong M, Lawrence E, Lutterbaugh J, Lu S, Willson JK, Luo G, Hensold J, Tai HH, Wilson K, Markowitz SD. 15-Hydroxyprostaglandin dehydrogenase, a COX-2 oncogene antagonist, is a TGF-beta-induced suppressor of human gastrointestinal cancers. Proc Natl Acad Sci U S A. 2004 Dec 14;101(50):17468-73. 3. Yang L, Amann JM, Kikuchi T, Porta R, Guix M, Gonzalez A, Park KH, Billheimer D, Arteaga CL, Tai HH, Dubois R, Carbone DP, Johnson DH. Inhibition of Epidermal Growth Factor Receptor Signaling Elevates 15-Hydroxyprostaglandin Dehydrogenase in Non-Small-Cell Lung Cancer. Cancer Res. 2007 Jun 15;67(12):5587-5593. Inhibition of HPGD activity was screened by utilizing prostaglandin as an electron donor and NAD+ as an electron acceptor/cofactor. An increase in the fluorescence intensity due to conversion of NAD+ to NADH was used to measure the enzyme activity. NIH Chemical Genomics Center [NCGC] Structural Genomics Consortium [SGC]
# Buffer: 50 mM Tris-HCl, 0.01% Tween 20, pH 8. Enzyme Buffer: 50 mM Tris-HCl, 0.5 mM NAD+ and 0.01% Tween 20, pH 8. Reagents/Controls: Buffer in columns 3 and 4 as negative control (no enzyme). Substrate/cofactor solution: 1 mM NAD+ and 30 uM prostaglandin (Sigma, prostaglandin E2, # P5640) final concentrations dispensed throughout the plate. Enzyme: 20 nM HPGD final concentration in columns 1, 2, 5-48. Column 1 and 2 is neutral (100% activity). A titration of control inhibitor GW5074 (G6416 Sigma-Aldrich, St. Louis, MO) top concentration 10 mM in DMSO, then 1:2 dilution for a total of 16 concentrations in duplicate) was pin-transferred into column 2. Assay Steps: Three uL of enzyme were dispensed to 1536-well Greiner black solid bottom plates. Compounds and control inhibitor (23 nL) were transferred via Kalypsys PinTool. The plates were incubated for 15 min at room temperature, and then 1 uL of substrate/cofactor solution was added to start the reaction. The plates were immediately transferred to and read 5 times every 30 seconds on ViewLux High-throughput CCD imager (Perkin-Elmer) using 360 nm excitation and 450 nm emission fluorescence protocol. The fluorescence intensity difference between the last and the first time points was used to compute reaction progress.
# % is set by controls: 0 for no effect and ±100 for the full control effect; potency is the fitted concentration of half-maximal effect.
# Chain of 15-hydroxyprostaglandin dehydrogenase [NAD(+)] (Homo sapiens) (P15428 whole entry, looked up): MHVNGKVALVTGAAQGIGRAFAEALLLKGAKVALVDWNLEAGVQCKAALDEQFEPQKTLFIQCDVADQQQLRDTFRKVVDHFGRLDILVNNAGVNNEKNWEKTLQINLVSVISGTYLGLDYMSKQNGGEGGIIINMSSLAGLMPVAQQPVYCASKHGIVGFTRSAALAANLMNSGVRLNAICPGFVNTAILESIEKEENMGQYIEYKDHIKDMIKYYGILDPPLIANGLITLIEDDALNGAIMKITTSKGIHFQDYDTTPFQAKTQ
Compound,"activity change, negative = inhibition",Potency
CCCc1[nH]nc2c1C(C1CC=CCC1)C(C#N)=C(N)O2 (centres undefined),-1.94% (inactive),
CCCNC(=O)c1ccc(Cl)c(Cl)c1,-21.6% (inactive),
CC(=O)N1CCN(C(=O)c2cccc(S(=O)(=O)Nc3ccc(C)cc3)c2)CC1,4.03% (inactive),
COc1cc(CN2CC(C)CC(C)C2)cc([N+](=O)[O-])c1O (centres undefined),-17.1% (inactive),
O=C(Cc1ccccc1)NCc1ccc(F)cc1,-22.4% (inactive),
CCOc1ccccc1C(=O)NCc1ccco1,,22.4 µM (active)
COc1ccc(-c2oc3cc(OC)ccc3c2C(=O)c2ccc(C#N)cc2)cc1,-8.41% (inactive),
Cn1c(CO)cnc1SCc1ccccc1,1.72% (inactive),
CCOC(=O)Cc1csc(NC(=O)CSc2ccc(Br)cc2)n1,-1.05% (inactive),
C=C(C)c1cccc(C(C)(C)NC(=O)NC2CCCC2)c1,-3.62% (inactive),
COCCNC(=O)COc1ccc(C)c(C)c1,,20 µM (active)
CCCCOc1ccc(C(=O)NCc2ccco2)cc1,,15.8 µM (active)
COc1ccnc(Oc2ccccc2)n1,-1.44% (inactive),
CCN(CC)S(=O)(=O)c1cccc(C(=O)Nc2ccccc2)c1,0.0347% (inactive),
C/C(=N\NS(=O)(=O)c1ccc(Cl)cc1)c1ccc(NC(=O)c2ccco2)cc1,-18.3% (inactive),
O=C(Nc1ccccc1)c1cc2ccccc2[nH]1,-6.75% (inactive),
O=C(Nc1ccc2c(c1)CCC2)c1cccc(S(=O)(=O)Nc2ccccc2Cl)c1,-11.7% (inactive),
COc1cccc(NC(=O)c2nn(C34CC5CC(CC(C5)C3)C4)cc2[N+](=O)[O-])c1,-4.79% (inactive),
S=c1[nH]nc(-c2ccccc2)n1/N=C/c1c[nH]c2ccccc12,,2 µM (active)
CCCCC1S/C(=N/N=C/c2cccs2)NC1=O (centres undefined),-7.59% (inactive),
COc1ccc(-n2c(=S)[nH]c3sc4c(c3c2=O)CCc2ccccc2-4)cc1,,12.6 µM (active)
O=C(CSCc1ccc(Cl)cc1)N1CCN(Cc2ccc3c(c2)OCO3)CC1,-13.7% (inactive),
Clc1ccc(C2=CSC3=Nc4cccc5cccc(c45)N23)cc1,,7.94 µM (active)
Cc1cc(C)c(C#N)c(SCS(=O)c2ccc(C(C)(C)C)cc2)n1 (centres undefined),,15.8 µM (active)

Compound,"activity change, negative = inhibition",Potency
CC(C)CCNC(=O)c1cccnc1Sc1ccccc1,-7.91% (inactive),
COc1ccc(/C=C2\NC(=O)[C@@H]3Cc4ccccc4CN3C2=O)cc1,-5.55% (inactive),
Cn1cnc([N+](=O)[O-])c1Sc1ccccc1,,15.8 µM (active)
CN(Cc1ccccc1)C(=O)COc1ccccc1,-21.3% (inactive),
CCN(CC)c1ccc2oc(=O)c(C)nc2c1,-16.7% (inactive),
COc1ccc(C2NC(=S)NC3=C2CCc2ccccc23)cc1OC (centres undefined),-17.9% (inactive),
COc1ccccc1N1CCN(C(=O)c2ccc(S(=O)(=O)N3CCCCC3)cc2)CC1,-4.4% (inactive),
COc1cccc(C(=O)Nc2cc3c(cc2Br)OCCCO3)c1,-9.03% (inactive),
CC1(C)CC(CCC(=O)Nc2ccccc2Cl)C(=O)O1 (centres undefined),-12.3% (inactive),
COC(=O)C1=NNC2(c3ccc(C)cc3)C(=O)N(c3cccc(C)c3C)C(=O)C12 (centres undefined),-7.55% (inactive),
Cc1cc(N2CCOCC2)nc(-c2ccc(Br)cc2)n1,-7.33% (inactive),
CC(=O)NS(=O)(=O)c1ccc(NC(=O)C2C3C=CC(C3)C2C(=O)O)cc1 (centres undefined),-3.59% (inactive),
S=C(NCc1ccc(Cl)cc1)NC1CCCCC1,-2.44% (inactive),
O=C(O)c1cc(Cl)c(Cl)cc1C(=O)Nc1cccc2ncccc12,-16.7% (inactive),
CCc1cccc(C)c1NC(=O)CSc1nnc(-c2ccco2)n1N,-10.6% (inactive),
CCCCNS(=O)(=O)c1ccc2nc(SCC(=O)Nc3cc(C)cc(C)c3)[nH]c2c1,-21.1% (inactive),
O=C(c1cc(-c2cccs2)on1)N1CCCCC1,,1.78 µM (active)
O=C1C=C(c2ccccc2)CCC1,-3.18% (inactive),
O=C(CNS(=O)(=O)c1ccccc1)NCC(=O)OCc1ccccc1F,0.393% (inactive),
CC(C)CNC(=O)c1cc(-c2ccc(Br)cc2)on1,-23.1% (inactive),
O=C(NCc1ccco1)c1ccc(CS(=O)(=O)Cc2ccc(F)cc2)o1,2.28% (inactive),
O=C1OC(OC(=O)c2ccccc2Br)C(N2CCOCC2)=C1Cl (centres undefined),-15.3% (inactive),
Cc1ccc(S(=O)(=O)N(C)CC(=O)N2CCc3ccccc32)cc1,-3.12% (inactive),
CCOC(=O)c1c(/N=C/C2C(=O)CC(C)(C)CC2=O)sc(C)c1C,-11.6% (inactive),

Compound,"activity change, negative = inhibition",Potency
CCn1c(CNc2ccc(OC)cc2)nnc1SCC(=O)c1ccc(OC)cc1,,14.1 µM (active)
CCOC(=O)CSC1=C(C#N)C(c2sccc2C)CC(=O)N1 (centres undefined),-3.48% (inactive),
c1ccc2sc(SCCSc3nc4ccccc4s3)nc2c1,0.386% (inactive),
Cc1cccc(-n2c(N)c(C(=O)N3CCN(C)CC3)sc2=S)c1,,10 µM (active)
COC(=O)C/C=C/[C@@H](C)[C@H](NC(=O)OCC(Cl)(Cl)Cl)c1ccccc1,-2.46% (inactive),
CC(=O)Nc1ccc(S(=O)(=O)NCCc2ccccc2)cc1,-7.41% (inactive),
CC(=O)c1sc(N/N=C\c2ccc(C)cc2)nc1C,-20.1% (inactive),
Cc1c(Cl)cccc1NC(=S)NCc1ccc2c(c1)OCO2,-5.45% (inactive),
CC(C)CC(=O)NC(=S)Nc1cc(C(=O)O)ccc1Cl,-13.5% (inactive),
CCC1=C/C(=C\c2ccc3c(c2)OCO3)C(=O)S1,,28.2 µM (active)
CNC(=S)N1CCN(c2ccccn2)CC1,-14% (inactive),
COc1ccc(OCC(=O)N2CCOCC2)cc1,4.8% (inactive),
CCOc1ccc2nc(SC(CC)C(=O)Nc3cc(C)on3)sc2c1 (centres undefined),0.253% (inactive),
CC(NC(=O)c1ccc(Cl)cc1)C(=O)N1CCCCC1 (centres undefined),-4.27% (inactive),
O=C(CSCc1ccc(Cl)cc1)N1CCCCC1,,15.8 µM (active)
O=C(/C=C/c1ccc(F)cc1)Nc1cccc(S(=O)(=O)Nc2cccc(C(F)(F)F)c2)c1,-7.72% (inactive),
O=C(CSc1nc2ccccc2[nH]1)Nc1nc(-c2ccccc2)c(-c2ccccc2)o1,-28.7% (inactive),
CCn1ncc(Br)c1C(=O)Nc1cc(C)ccc1F,0.199% (inactive),
CCCCNC(=O)c1ccccc1NC(=O)c1ccccc1N(C)S(C)(=O)=O,,25.1 µM (active)
CC(=O)Nc1ccc(C(=O)OCC(=O)Nc2ccc([N+](=O)[O-])cc2C(F)(F)F)cc1,-4.2% (inactive),
Cc1ccc(C(C)NC(=O)Cn2nc(C)c([N+](=O)[O-])c2C)cc1 (centres undefined),-5.59% (inactive),
CC1CN(C(=O)c2ccc3c(c2)OCO3)OC(c2ccccc2)O1 (centres undefined),-4.25% (inactive),
O=C(O)C[C@@H]1NC(=O)[C@H](Cc2ccccc2)NC1=O,-8.82% (inactive),
Cc1cc(OCCCC(=O)NCCN2C(=O)S/C(=C\c3cccnc3)C2=O)ccc1Cl,-5.63% (inactive),

Compound,"activity change, negative = inhibition",Potency
CCOc1ccc2nc(NC(=O)c3cc([N+](=O)[O-])ccc3N3CCOCC3)sc2c1,-5.12% (inactive),
O=C(c1cccc(S(=O)(=O)N2CCOCC2)c1)N1CCOCC1,-2.21% (inactive),
Cc1cccc(-n2c(N)cc(=O)nc2SC(C)C(=O)NC2CCCCC2)c1 (centres undefined),-19.7% (inactive),
Cc1ccc(CNC(=O)c2ccccc2CCc2ccccc2)cc1,-19.3% (inactive),
CCSC(C)CC1C/C(=N/O)c2c(C)noc2C1 (centres undefined),,25.1 µM (active)
c1ccc(Nc2n[nH]nc2-c2ccccc2)cc1,,14.1 µM (active)
COc1ccc(CNC(=O)C2CCC(CNc3c(N4CCOCC4)c(=O)c3=O)CC2)cc1 (centres undefined),-17.3% (inactive),
Cc1cc(C)c(C#N)c(SCc2ccccc2C(=O)O)n1,-15% (inactive),
COC(=O)C(C(=O)OC)C1c2ccccc2C=C(C2CC2)N1C(=O)OC (centres undefined),-11% (inactive) and -4.45% (inactive),
CC(C)(C)c1ccc(Oc2ccc(N)cc2)cc1,,28.2 µM (active)
C=CCSC1=C(C#N)C(c2cc(Br)c(O)c(OC)c2)CC(=O)N1 (centres undefined),,17.8 µM (active)
O=C(NC1CCCC1)c1ccc(Br)s1,,3.55 µM (active)
Cc1nc2ccc(C(=O)N3CCN(c4ccccc4)CC3)cc2s1,-2.92% (inactive),
CCC(CC)NC(=O)/C=C/c1cccc([N+](=O)[O-])c1,-13.1% (inactive),
FC(F)(F)c1cc(-c2ccco2)nc(N2CCOCC2)n1,-8.04% (inactive),
Cc1nn(C)c(Oc2ccccc2)c1[N+](=O)[O-],-7.95% (inactive),
O=C(c1cncc(Br)c1)N1CCN(c2ccc([N+](=O)[O-])cc2)CC1,-27.4% (inactive),
Cn1c(=O)[nH]c(=O)c2c1nc(Br)n2CCCCSc1nc2ccccc2o1,,25.1 µM (active)
Cc1cccc(C)c1NC(=O)C(c1ccccc1)N1CC(=O)Nc2ccccc21 (centres undefined),-5.54% (inactive),
CSCCC(Nc1ccc(S(=O)(=O)N2CCOCC2)cc1[N+](=O)[O-])C(=O)OCC(=O)N(C(C)C)C(C)C (centres undefined),-2.59% (inactive),
Cc1cc(=O)n2nc(N3CCCC(C(=O)NCCC4=CCCCC4)C3)sc2n1 (centres undefined),-11.9% (inactive),
N#CC1=C(N)N(c2ccccc2)C2=C(C(=O)CCC2)C1c1ccccc1 (centres undefined),-8.89% (inactive),

# Reference: PubChem BioAssay AID894 (National Center for Advancing Translational Sciences (NCATS), 2007)
